Measurements reported in ChEMBL document CHEMBL4513143, “CO-ADD screening of University of Natural Resources and Life (Austria) compounds”.
Results with a measured potency or affinity are listed apart.

What was measured:
Staphylococcus aureus = conditions: Concentration 32 ug.mL-1; ASSAY_TEST Inhibition of Bacterial Growth; detection method Absorption (OD600); MEDIA CAMHB; plate type 384well; NBS; CORNING #3640; time 18 hr
Escherichia coli = conditions: Concentration 32 ug.mL-1; ASSAY_TEST Inhibition of Bacterial Growth; detection method Absorption (OD600); MEDIA CAMHB; plate type 384well; NBS; CORNING #3640; time 18 hr

Row | SMILES | Inhibition (Staphylococcus aureus) [%] | Inhibition (Escherichia coli) [%]
1 | CCN(CC)CC.C[C@H](CC1O[C@H]([C@@H](O)CO)[C@@H](O)[C@H](O)[C@@H]1O)OP(=O)(O)O (stereo not given in full) | 23.43 | 26.24
2 | CC(=O)CC1O[C@H]([C@@H](O)CO)[C@@H](O)[C@H](O)[C@@H]1O (stereo not given in full) | 21.72 | 24.3
3 | N.O=C(O)C1(O)C[C@@H](O)[C@H](O)[C@@H]([C@@H](O)CO)O1 (stereo not given in full) | 25.6 | 22.94
4 | OC[C@@H](O)[C@H]1OC(O)C[C@@H](O)[C@@H]1O (stereo not given in full) | 21.66 | 15.99
5 | CCN(CC)CC.O=P(O)(O)OC1C[C@@H](O)[C@H](O)[C@@H]([C@H](O)CO)O1 (stereo not given in full) | 23.92 | 21.41
6 | CCN(CC)CC.C[C@@H](CC1O[C@H]([C@H](O)CO)[C@@H](O)[C@H](O)[C@@H]1O)OP(=O)(O)OC[C@H]1O[C@@H](n2cnc3c(N)ncnc32)[C@H](O)[C@@H]1O (stereo not given in full) | 27.38 | 10.57
7 | CCN(CC)CC.C[C@H](CC1O[C@H]([C@@H](O)CO)[C@@H](O)[C@H](O)[C@@H]1O)OP(=O)(O)OC[C@H]1O[C@@H](n2cnc3c(N)ncnc32)[C@H](O)[C@@H]1O (stereo not given in full) | 25.31 | 11.12
8 | CCN(CC)CC.C[C@@H](CC1O[C@H]([C@@H](O)CO)[C@@H](O)[C@H](O)[C@@H]1O)OP(=O)(O)OC[C@H]1O[C@@H](n2cnc3c(N)ncnc32)[C@H](O)[C@@H]1O (stereo not given in full) | 27.76 | 16.43
9 | CCN(CC)CC.C[C@@H](CC1O[C@H]([C@@H](O)CO)[C@@H](O)[C@H](O)[C@@H]1O)OP(=O)(O)O (stereo not given in full) | 24.59 | 26.95
10 | CCN(CC)CC.C[C@H](CC1O[C@H]([C@H](O)CO)[C@@H](O)[C@H](O)[C@@H]1O)OP(=O)(O)OC[C@H]1O[C@@H](n2cnc3c(N)ncnc32)[C@H](O)[C@@H]1O (stereo not given in full) | 30.75 | 16.06
